Compound activity from PubChem BioAssay.
PrP 5UTR inh: inhibition of PrP 5' UTR reporter expression | cell-based PrP 5' UTR mRNA reporter, plate reader | inhibition, % (test concentration not listed) | 340,000 compounds, 0.35% hits | AID 488862; in the data active = inhibition above about 52%
PrPC surface inh: cell surface PrPC inhibition, primary TR-FRET screen. P04156. TR-FRET read-out. inhibition, % at 13.8 µM. 370,000 compounds, 0.43% hits; in the data active = inhibition above about 24%
Mtb hypoxia rep: inhibitors of hypoxia-regulated fluorescent reporter in Mycobacterium tuberculosis. 300,000 compounds, 0.1% hits. fluorescence inhibition, % (concentration not given with the values). AID 1159583. M. tuberculosis hypoxia-regulated fluorescent reporter, fluorescence; in the data active = fluorescence inhibition mostly above about 23%, no sharp cut-off; inactive = mostly below about 17%
DUSP3 inh: inhibitors of human VHR1 phosphatase (DUSP3); P51452; recombinant VHR phosphatase, pNPP absorbance; inhibition, % at 13.3 µM; 290,000 compounds, 0.52% hits; AID 1654; in the data active = inhibition above about 50%
Target sequence (P51452 whole entry, looked up): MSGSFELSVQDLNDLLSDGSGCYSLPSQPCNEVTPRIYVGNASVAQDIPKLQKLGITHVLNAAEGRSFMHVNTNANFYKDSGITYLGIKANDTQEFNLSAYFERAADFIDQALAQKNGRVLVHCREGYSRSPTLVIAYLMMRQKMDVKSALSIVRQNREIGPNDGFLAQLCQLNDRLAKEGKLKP
MazF activator: increases E. coli MazEF RNase cleavage of RNA; P0AE70; FAM/BHQ RNA-DNA oligo cleavage fluorescence, 5 h; activation, % at 20 µM; 350,000 compounds, 0.32% hits; AID 504720; in the data active = activation above about 50%
Target sequence (P0AE70 whole entry, looked up): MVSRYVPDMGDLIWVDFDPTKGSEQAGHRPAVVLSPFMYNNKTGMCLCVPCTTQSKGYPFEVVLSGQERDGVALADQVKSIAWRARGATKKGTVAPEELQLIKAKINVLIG
SARS 3CLpro inh: SARS-CoV 3CLpro protease inhibition; P0C6X7; recombinant SARS-CoV 3CLpro, quenched FRET peptide cleavage; inhibition, % at 6 µM; 290,000 compounds, 0.14% hits; AID 1706; in the data active = inhibition above about 12%
PrP 5UTR single: prion 5' UTR mRNA inhibition, cherry-pick retest; shares compounds with PrP 5UTR inh; cell-based prion protein 5' UTR reporter, plate reader; inhibition, % at 2.5 µM; 1,100 compounds, 48% hits; in the data active = inhibition above about 54%; inconclusive = no clear call, values can overlap the other calls
Each line names hits and unclear results; the compound was inactive in the other large screens (follow-up assays come after a bar, where shown). Most compounds without a hit are left out; they make up all but 1.5% or so of the library.

CCc1ccccc1NC(=O)c1cc(S(=O)(=O)N2CCc3ccccc32)cn1C	none
O=C(Nc1cc2ccccc2oc1=O)c1ccccc1	PrP 5UTR inh 57.5 | PrP 5UTR single 63.2
Cc1ccccc1-c1nc(-c2ccccn2)no1	PrP 5UTR inh 70.3 | PrP 5UTR single inconclusive
CCOC(=O)C1=CN(Cc2cccc(I)c2)S(=O)(=O)N(C)C1C (stereo unspecified)	PrP 5UTR inh 90 (no result: DUSP3 inh, SARS 3CLpro inh) | PrP 5UTR single inactive
Cc1csc(NC(=O)CCc2c(C)nc3cc(-c4ccc(Cl)cc4)nn3c2C)n1	PrP 5UTR inh 50.3 | PrP 5UTR single 59.2
NC(=O)CSc1nnc(CNc2ccc(F)cc2)n1CC1CCCO1 (stereo unspecified)	none
COc1ccccc1C(=O)Nc1sc2c(c1C(N)=O)CCCC2	none
CC(C)Cn1c(-c2cccc(S(=O)(=O)N3CCOCC3)c2)n[nH]c1=S	PrP 5UTR inh 76.7 (no result: DUSP3 inh, SARS 3CLpro inh) | PrP 5UTR single inactive
COc1cccc(C=NNC(=O)NC23CC4CC(CC(C4)C2)C3)c1O	none (no result: PrP 5UTR inh, PrPC surface inh, DUSP3 inh, MazF activator, SARS 3CLpro inh)
COC1C(O)C(C)OC(OC2CCC3(C)C(CCC4C3C(O)CC3(C)C(C5=CC(=O)OC5)CCC43O)C2)C1O (stereo unspecified)	PrP 5UTR inh 87 (no result: Mtb hypoxia rep, DUSP3 inh, SARS 3CLpro inh) | PrP 5UTR single 82
CCC1=Nc2cc(C(=O)NCCCOC)ccc2Sc2ccccc21	PrP 5UTR inh 77.0 | PrP 5UTR single inactive
CCOC(=O)CSC1=NC(=O)/C(=C/c2ccc(Br)cc2)S1	none
COc1cc(OC)nc(Nc2nc(C(N)c3ccccc3Cl)cs2)n1 (stereo unspecified)	none (no result: PrP 5UTR inh, Mtb hypoxia rep, DUSP3 inh, MazF activator, SARS 3CLpro inh)
COc1cc(NC(=O)c2cccs2)c(C(=O)OCC(=O)c2cc(C)n(-c3ccccc3)c2C)cc1OC	PrP 5UTR inh 71 | PrP 5UTR single 73
COC(=O)NN=Cc1cn(CCCOc2ccc(C)cc2)c2ccccc12	none (no result: PrP 5UTR inh, PrPC surface inh, DUSP3 inh, MazF activator, SARS 3CLpro inh)
NC(Cc1ccc(Cl)cc1)c1csc(Nc2nccc(C(F)(F)F)n2)n1 (stereo unspecified)	none (no result: PrP 5UTR inh, Mtb hypoxia rep, DUSP3 inh, MazF activator, SARS 3CLpro inh)
CCN=C1NN=C(c2cc(C)n(Cc3ccco3)c2C)CS1	PrP 5UTR inh 83 | PrP 5UTR single 72
CN1C(=O)c2ccc(NC(=O)CSc3ccccc3)cc2C1=O	none
CCOc1ccc(NC(=O)c2cc3c(C)nc4ccccc4c3o2)cc1	PrP 5UTR inh 62 | PrP 5UTR single inactive
CC12CCC(O)CC1CCC1C2CCC2(C)C(C3=CC(=O)OC3)CCC12O (stereo unspecified)	PrP 5UTR inh 79 (no result: Mtb hypoxia rep, DUSP3 inh, SARS 3CLpro inh) | PrP 5UTR single 82
CC1CCC(=O)N(CCC(N=[N+]=[N-])c2ccccc2)CC1 (stereo unspecified)	none (no result: PrP 5UTR inh, PrPC surface inh, DUSP3 inh, MazF activator, SARS 3CLpro inh)
C[C@]12CC[C@H](O)C[C@H]1CC[C@@H]1[C@@H]2C[C@@H](O)[C@]2(C)[C@@H](C3=CC(=O)OC3)CC[C@]12O	PrP 5UTR inh 59 (no result: Mtb hypoxia rep, DUSP3 inh, SARS 3CLpro inh) | PrP 5UTR single 66
O=C(Nc1ccc(N2CCOCC2)cc1)c1cnsn1	PrP 5UTR inh 68 (no result: Mtb hypoxia rep) | PrP 5UTR single 77
Cc1cc(Cl)c(S(=O)(=O)NC(C(=O)O)C(C)C)cc1OCC(=O)NC1CCCCC1 (stereo unspecified)	none
Cc1ccc2cc(CN(c3ccccc3)S(=O)(=O)c3ccccc3)c(=O)[nH]c2c1	none
CCCC1=Nc2cc(C(=O)NCCCOCC)ccc2Sc2ccccc21	PrP 5UTR inh 57.6 | PrP 5UTR single 84.4
CCc1ccc(-c2cc(C(=O)NN=Cc3ccco3)[nH]n2)cc1	none (no result: PrP 5UTR inh, PrPC surface inh, DUSP3 inh, MazF activator, SARS 3CLpro inh)
COc1ccc(-c2nsc3c(N4CCCCC4C)ncnc23)cc1 (stereo unspecified)	PrP 5UTR inh 87.3 | PrP 5UTR single 82.7
Cc1ccc2nc(-c3ccc4c(c3)OCCO4)cn2c1	PrP 5UTR inh 88.9 (no result: Mtb hypoxia rep) | PrP 5UTR single 78.9
Cc1cccc(N2CCN(C(=O)c3cc(S(=O)(=O)N4CCOCC4)cn3C)CC2)c1C	none
COC(=O)c1sc(N2C(=O)C(O)=C(C(=O)c3ccc(C)o3)C2c2ccc([N+](=O)[O-])cc2)nc1C (stereo unspecified)	none
O=C(C1=CC(c2ccc(Br)cc2)CC(OCCCCO)O1)N1CCN(Cc2ccc3c(c2)OCO3)CC1 (stereo unspecified)	none (no result: PrP 5UTR inh, PrPC surface inh, DUSP3 inh, MazF activator, SARS 3CLpro inh)
O=C(NC(Cc1ccccc1)C(=O)O)c1c(F)c(F)c(F)c(F)c1F (stereo unspecified)	none (no result: PrP 5UTR inh, PrPC surface inh, DUSP3 inh, MazF activator, SARS 3CLpro inh)
CCC1=Nc2cc(C(=O)NCCCN3CCOCC3)ccc2Sc2ccccc21	none
CCCS(=O)(=O)N1CCCC(C(=O)NC2CCCC(C)C2C)C1 (stereo unspecified)	PrP 5UTR inh 86 | PrP 5UTR single inactive
CN(C)S(=O)(=O)c1ccc(C(=O)NCC2CC2(Cl)Cl)cc1 (stereo unspecified)	PrP 5UTR inh 63.4 | PrP 5UTR single inactive
COc1ccccc1-c1nc(-c2ccccn2)no1	none
Cn1cnc(S(=O)(=O)N2CCN(c3cccc(Cl)c3)CC2)c1	none
O=C(CSc1ccccn1)Nc1ccc(NC(=O)CSc2ccccn2)cc1	none
